According to PubChem BioAssay (NCI):
About 83,000 compounds went through this panel and 20% of them were active in at least one assay; those are over-represented in the sample as a whole.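 48-hour exposure, single concentration, 96-well plates; percent growth endpoint where 0 means no net growth. Active: below 10.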 Values without a mark were called inactive. Activity calls are given as the source filed them.

system: MDA-MB-468 breast; assay: NCI-60 one-dose screen, 48 h (100 = growth as untreated, 0 = no growth, -100 = all killed); settings: 10 µM unless noted

SMILES | growth
C/C(=N\OC(=O)Nc1cccc(Cl)c1)c1ccccc1 | 75.1%
O=C(CCCCCNC(=O)c1cc(=O)c(O)co1)Nc1ccccc1 | 108%
CN1CCN(c2ccc(N3Cc4ccccc4OC4=C3C(=O)c3c(O)ccc(O)c3C4=O)cn2)CC1 | -60.1% (active)
N=C(N)c1ccc(-c2ccc(-c3ccc(Cl)c(Cl)c3)s2)cc1 | -61.6% (active)
